Laboratory results reported in PubChem BioAssay (EPA / NIEHS).
Where “and” joins values, the source holds several entries; their conditions need not be identical. Equal entries are not always repeated. Inconclusive results are not listed. A structure can be active in one record and inactive in another. Calls of active or inactive are those of the source. The calls were made as follows, unless noted: active = hit-call score of the fitted dose curve at least 0.9, where 1 is the maximum; inactive = score below 0.9.

Experiments:
[1] = APR_HepG2_CellLoss_1hr: Apredica 1-hour HepG2 Assay for Cell Loss (AID 2282668); conditions: high-content imaging;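 also: curves fitted both ways against DMSO so gain or loss of cells counts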
Summary of the method: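 Cell number comes from high-content imaging of Hoechst-labelled nuclei in fixed HepG2 cells. Cells were exposed for 1 h to ten concentrations from 0.39 to 200 uM in 0.5% DMSO. Gain or loss was fitted against DMSO controls.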

[2] = APR_HepG2_MicrotubuleCSK_1hr: Apredica 1-hour HepG2 Assay for Microtubule CSK Stabilty (AID 2282669); conditions: HepG2 microtubule cytoskeleton imaging, actives raise or lower the signal
Summary of the method: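 Alpha-tubulin immunofluorescence, imaged by automated high-content microscopy with Hoechst nuclear segmentation, measured cytoskeletal change after 1 h dosing of HepG2 at 0.39–200 uM in 0.5% DMSO. Activity fitted in both directions relative to DMSO.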

[3] = APR_HepG2_NuclearSize_1hr: Apredica 1-hour HepG2 Assay for Nuclear Size (AID 2282670); conditions: high-content imaging, actives raise or lower the signal
Summary of the method: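 Nuclear size measured by high-content imaging of Hoechst 33342 nuclear stain after formaldehyde fixation; human HepG2 line exposed 1 hr to compounds at 0.39–200 uM in 0.5% DMSO, with bidirectional curve fitting relative to DMSO.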

[4] = APR_HepG2_MitoticArrest_1hr: Apredica 1-hour HepG2 Assay for Mitotic Arrest (AID 2282672); conditions: high-content imaging, actives raise or lower the signal
Summary of the method: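 Ten-point concentration series (0.39 to 200 uM, duplicates, 0.5% v/v DMSO) applied to human HepG2 liver cells for 1 hr. High-content imaging of phospho-histone H3 and Hoechst-stained nuclei after fixation and permeabilization; DMSO-normalised bidirectional fit.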

[5] = APR_HepG2_P-H2AX_1hr: Apredica 1-hour HepG2 Assay for H2AX Phosphorylation (AID 2282673); conditions: high-content imaging, actives raise or lower the signal
Summary of the method: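 Phospho-H2A.x immunofluorescence (1:200, FITC secondary) plus Hoechst nuclear stain, quantified by high-content imaging in HepG2 after 1 hr compound exposure. Ten concentrations, 0.39 to 200 uM, in duplicate with 0.5% DMSO; fit both directions against DMSO.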

[6] = APR_HepG2_MitoMembPot_1hr: Apredica 1-hour HepG2 Assay for Mitochondrial Membrane Potential (AID 2282675); conditions: imaging, actives raise or lower the signal
Summary of the method: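 Mitochondrial membrane potential read as MitoTracker Red CMXRos intensity by automated imaging of fixed HepG2 cells. Dye at 250 nM for 30 min pre-fixation; compounds 0.39 to 200 uM for 1 hour, duplicate wells, 0.5% DMSO.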

[7] = APR_HepG2_NuclearSize_24hr: Apredica 24-hour HepG2 Assay for Nuclear Size (AID 2282907); conditions: high-content imaging, actives raise or lower the signal
Summary of the method: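 After fixation and permeabilization, 24-hr-treated HepG2 cells were stained with Hoechst 33342 and imaged on an ArrayScan (20x). Doses spanned 0.39–200 uM in duplicate. Nuclear diameter changes in either direction were fitted relative to 0.5% DMSO controls.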

[8] = APR_HepG2_CellLoss_24hr: Apredica 24-hour HepG2 Assay for Cell Loss (AID 2282908); conditions: high-content imaging;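 as to AC50: fit in both directions so a hit may be cell loss or gain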
Summary of the method: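 Duplicate wells received compound at ten concentrations (0.39–200 uM; final DMSO 0.5% v/v). After fixation with formaldehyde, nuclei stained with Hoechst 33342 were imaged at 20x. Loss or gain of cell count was fitted relative to DMSO controls.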

[9] = APR_HepG2_MicrotubuleCSK_24hr: Apredica 24-hour HepG2 Assay for Microtubule CSK Stabilty (AID 2282909); conditions: HepG2 microtubule cytoskeleton imaging, actives raise or lower the signal
Summary of the method: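 Microtubule stability is scored from tubulin immunofluorescence in fixed HepG2 cells imaged at 20x. Cells receive ten compound concentrations up to 200 uM for 24 h; taxol and DMSO serve as positive and negative controls.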

[10] = APR_HepG2_MitoMembPot_24hr: Apredica 24-hour HepG2 Assay for Mitochondrial Membrane Potential (AID 2282911); conditions: imaging, actives raise or lower the signal
Summary of the method: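 HepG2 human liver cells were exposed 24 hr to compounds at 0.39–200 uM (final DMSO 0.5% v/v) in duplicate. MitoTracker Red CMXRos (250 nM, 30 min) was loaded before formaldehyde fixation; fluorescence was imaged by ArrayScan HCS and fitted bidirectionally versus DMSO.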

[11] = APR_HepG2_MitoMass_24hr: Apredica 24-hour HepG2 Assay for Mitochondrial Mass (AID 2282912); conditions: high-content imaging, actives raise or lower the signal
Summary of the method: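 Readout: fluorescence of MitoTracker Red CMXRos (250 nM, added 30 min pre-fixation) in fixed HepG2 cells imaged by HCS. Exposure lasted 24 hr at 0.39–200 uM; increases and decreases were both fitted relative to DMSO.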

[12] = APR_HepG2_p53Act_24hr: Apredica 24-hour HepG2 Assay for p53 Activation (AID 2282913); conditions: high-content imaging, actives raise or lower the signal;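 also: p53 protein immunofluorescence averaged per cell in HepG2 with Hoechst nuclei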
Summary of the method: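 HepG2 cells exposed 24 hr to compounds at 0.39–200 uM (10 concentrations, duplicate), final DMSO 0.5% v/v. After formaldehyde fixation and Triton permeabilization, p53 was immunolabeled (sheep anti-p53, Cy5 secondary) with Hoechst 33342 nuclear counterstain, then imaged by high-content fluorescence microscopy.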

[13] = APR_HepG2_CellCycleArrest_72hr: Apredica 72-hour HepG2 Assay for Cell Cycle Arrest (AID 2282914); conditions: high-content imaging, actives raise or lower the signal
Summary of the method: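 HepG2 cells were exposed to compounds at 0.39–200 uM (0.5% v/v DMSO final, duplicates) for 72 hr, fixed in 3.7% formaldehyde, permeabilized and stained with Hoechst 33342. Nuclear DNA content was quantified by high-content imaging; gain or loss of signal was fitted bidirectionally against DMSO.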

[14] = APR_HepG2_CellLoss_72hr: Apredica 72-hour HepG2 Assay for Cell Loss (AID 2282915); conditions: high-content imaging
Summary of the method: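 HepG2 cells were exposed for 72 hr to compounds at 0.39–200 uM (ten concentrations, duplicate) in 0.5% v/v final DMSO. Nuclei were stained with Hoechst 33342 after 3.7% formaldehyde fixation, imaged at 20x, and counted; fits bidirectional versus DMSO.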

[15] = APR_HepG2_CellCycleArrest_24hr: Apredica 24-hour HepG2 Assay for Cell Cycle Arrest (AID 2282905); conditions: imaging, actives raise or lower the signal;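 also: cell cycle arrest scored as ratio of 2N to 4N nuclear DNA content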
Summary of the method: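 Step one: dose HepG2 with test compounds, 0.39–200 uM, 0.5% DMSO, 24 hr. Step two: fix, permeabilize, stain nuclei with Hoechst 33342. Step three: image six fields per well at 20x, quantify DNA content, fit bidirectionally relative to DMSO.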

[16] = APR_HepG2_MitoticArrest_24hr: Apredica 24-hour HepG2 Assay for Mitotic Arrest (AID 2282910); conditions: high-content imaging, actives raise or lower the signal
Summary of the method: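 Treatment lasted 24 hr in the human HepG2 line at 0.39–200 uM, solvent held at 0.5% DMSO. Fixed cells were stained with Hoechst 33342 and anti-phospho-histone H3, imaged at 20x, and analysed by gain- or loss-of-signal fitting against DMSO.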

[17] = ACEA_ER_80hr: ACEA Biosciences xCELLigence Real-Time Cell Analysis on Estrogen Receptor Agonism for Proliferation (AID 2282667; active = hit-call score of the fitted dose curve at least 0.9, where 1 is the maximum); conditions: T47D proliferation, impedance (xCELLigence), 80 h
Summary of the method: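 T47D human breast cells were seeded on electrode plates, monitored overnight, then exposed continuously to compounds in eight-point 1:4 dilutions from 100 uM (max 0.5% DMSO). Impedance-based growth was read at 80 h, fitted upward relative to DMSO.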

[18] = APR_HepG2_MitoMass_1hr: Apredica 1-hour HepG2 Assay for Mitochondrial Mass (AID 2282674); conditions: high-content imaging, actives raise or lower the signal
Summary of the method: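 Mitochondrial mass is taken from MitoTracker Red CMXRos (250 nM, 30 min, pre-fixation) fluorescence imaged at 20x in HepG2 cells. Exposure lasted 1 hr across ten concentrations, 0.39 to 200 uM, 0.5% DMSO; DMSO baseline, bidirectional fitting.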

[19] = APR_HepG2_StressKinase_1hr: Apredica 1-hour HepG2 Assay for Stress Kinase (AID 2282906); conditions: HepG2 stress kinase (phospho-c-Jun) imaging, actives raise or lower the signal
Summary of the method: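 High-content imaging of phospho-c-Jun immunostaining (with Hoechst nuclear identification) after a 1 h exposure of HepG2 cells to 10 concentrations from 0.39 to 200 uM, final DMSO 0.5%. Fitted bidirectionally against DMSO.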

Measured: AC50

COC(=O)CSc1cc(N=c2sc(=O)n3n2CCCC3)c(F)cc1Cl
active: [8] 103 µM | [14] 98.9 µM
not listed: [15] | [16] | [17] | [18] | [19]
inactive: all other assays above

CCCOC(=O)NCCCN(C)C
not listed: [2] | [12] | [17] | [18] | [19]
inactive: all other assays above

C[C@]12C[C@H](O)[C@H]3[C@@H](CCC4=CC(=O)CC[C@@]43C)[C@@H]1CC[C@@H]2C(=O)CO
inactive: [9] | [11] | [13]
active: [17] 32.8 nM and 26.6 nM and 102 nM | [7] 109 µM | [8] 65.3 µM | [10] 82.9 µM | [12] 86.2 µM | [14] 32.9 µM

c1ccc2[nH]c(-c3cscn3)nc2c1
not listed: [2] | [12] | [15] | [17]
inactive: all other assays above

CC(C)(c1ccc(O)cc1)c1ccc(O)cc1
active: [8] 106 µM and 107 µM and 100 µM | [9] 103 µM | [10] 12.7 µM and 30.5 µM and 101 µM | [11] 109 µM and 122 µM | [14] 109 µM [middle of 4 runs]
inactive: [1] | [3] | [4] | [5] | [6] | [15] | [7] | [8] | [9] | [16] | [10] | [11] | [13]

CC(C)(C)[C@@H](O)[C@@H](Cc1ccc(Cl)cc1)n1cncn1
active: [10] 15.8 µM | [14] 33.4 µM
not listed: [2] | [12] | [16] | [17] | [18] | [19]
inactive: all other assays above

CCCCCOC(=O)COc1cc(N2C(=O)C3=C(CCCC3)C2=O)c(F)cc1Cl
active: [19] 87.4 µM | [14] 105 µM
not listed: [2] | [12] | [15] | [17] | [18]
inactive: all other assays above

CC(C)CCCCCCc1ccc(O)cc1
inactive: [7]
active: [17] 320 nM [middle of 4 runs] | [8] 26.8 µM | [9] 65.4 µM | [10] 115 µM | [11] 34.5 µM | [13] 123 µM | [14] 28.8 µM
